Experimental data as given in PubChem BioAssay (Tox21).
Records with an inconclusive call do not appear. Active and inactive are the calls of the source. Unless noted, calls come from the whole dose curve.

Tests used:
[1] = Nuclear factor erythroid 2-related factor 2/antioxidant responsive element (Nrf2/ARE) small molecule agonists: qHTS cell viability counter screen in human keratinocytes (AID 1919968; active = well fitted curve in the direction sought with a large enough effect in the repeat runs; an effect the other way counts as inactive or inconclusive; note: nearly all actives have a fitted effect of over 55% in size)
How it was run: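 Seed 1,500 KeratinoSens cells per well, then incubate 5 h at 37 C/5% CO2. Add compounds in DMSO and incubate 23 h. Add CellTiter-Fluor, wait 1 h and read fluorescence.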

[2] = Nuclear factor erythroid 2-related factor 2/antioxidant responsive element (Nrf2/ARE) small molecule agonists: luciferase reporter gene qHTS assay in human keratinocytes (AID 1919969); note: nearly all actives have a fitted effect of over 35% in size
[3] = molecular target: Gonadotropin-releasing hormone receptor (Homo sapiens) (UniProt P30968); assay: Human gonadotropin-releasing hormone receptor (GnRHR) small molecule agonists, calcium flux assay in GnRHR-HEK293 cells (AID 1920063); note: nearly all actives have a fitted effect of over 35% in size
Chain of Gonadotropin-releasing hormone receptor (Homo sapiens) (P30968 whole entry, looked up): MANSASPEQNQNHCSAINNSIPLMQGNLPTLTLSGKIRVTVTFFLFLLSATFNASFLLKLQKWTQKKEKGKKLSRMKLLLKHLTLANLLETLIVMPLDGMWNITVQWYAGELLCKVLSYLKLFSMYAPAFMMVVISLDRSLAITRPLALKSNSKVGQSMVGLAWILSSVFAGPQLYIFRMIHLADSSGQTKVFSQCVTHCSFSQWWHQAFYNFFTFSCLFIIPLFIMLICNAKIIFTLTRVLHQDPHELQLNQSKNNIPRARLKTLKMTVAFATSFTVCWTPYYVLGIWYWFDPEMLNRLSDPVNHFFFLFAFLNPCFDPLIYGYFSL
How it was run: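 Cells: HEK293 stably expressing human GnRHR. Steps: overnight (18 h) culture, 1 h calcium dye loading at 37 C, compound addition, kinetic fluorescence read at 480/540 nm. Each compound tested at 15 concentrations in triplicate.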

[4] = molecular target: KiSS-1 receptor (Homo sapiens) (UniProt Q969F8); assay: Human kisspeptin (KISS1R) small molecule agonists, calcium flux assay in KISS1R-HEK293 cells (AID 1920064; active = well fitted curve in the direction sought with a large enough effect in the repeat runs; an effect the other way counts as inactive or inconclusive)
Chain of KiSS-1 receptor (Homo sapiens) (Q969F8 whole entry, looked up): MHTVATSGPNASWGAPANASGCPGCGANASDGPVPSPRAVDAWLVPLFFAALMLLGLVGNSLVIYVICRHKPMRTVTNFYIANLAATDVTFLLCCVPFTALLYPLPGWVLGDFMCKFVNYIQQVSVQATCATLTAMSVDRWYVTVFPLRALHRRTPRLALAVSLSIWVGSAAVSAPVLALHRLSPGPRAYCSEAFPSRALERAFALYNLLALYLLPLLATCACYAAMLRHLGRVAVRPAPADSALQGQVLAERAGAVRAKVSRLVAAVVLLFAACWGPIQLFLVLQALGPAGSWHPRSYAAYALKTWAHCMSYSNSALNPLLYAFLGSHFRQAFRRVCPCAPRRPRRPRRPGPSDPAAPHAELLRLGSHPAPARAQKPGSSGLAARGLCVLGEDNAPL
How it was run: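 Cells plated and incubated 18 h; dye added, 1 h at 37 C; compounds in DMSO pinned in; signal read at 480/540 nm every second for 3 min. Each compound tested at 15 concentrations in triplicate.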

[5] = G protein-coupled receptor (GPCR) small molecule agonists, calcium flux assay: HEK293 wild type cell line counter screen (AID 1920065)
How it was run: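 Counter-screen of the Tox21 10K library for non-specific calcium release: dye-loaded cells received compounds in DMSO and were monitored by kinetic fluorescence (480/540 nm, 3 min). Fifteen concentrations, run in triplicate.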

[6] = p53 small molecule agonists, cell-based qHTS assay with human liver microsomes (AID 1963577);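 note: p53 response element beta-lactamase reporter cells with liver microsomes plus NADPH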
How it was run: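 p53RE-bla cells; 5 h settle, 37 C/5% CO2; cpd + HLM 0.5 mg/mL + NADPH 0.5 mg/mL (final); 16 h 37 C; LiveBLAzer 2 h RT dark; fluorescence readout.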

[7] = p53 small molecule agonists, cell-based qHTS assay with rat liver microsomes (AID 1963578)
How it was run: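 Rat liver microsome activation: microsomes 0.5 mg/mL, NADPH 0.5 mg/mL final; p53RE-bla cells, 16 h 37 C; LiveBLAzer readout, 2 h RT dark.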

[8] = p53 small molecule agonists, cell-based qHTS assay with human liver microsomes: qHTS cell viability counter screen (AID 1963579); note: nearly all actives have a fitted effect of over 45% in size
How it was run: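 Luminescent CellTiter-Glo read-out, 30 min at room temperature, gauged cytotoxicity in p53RE-bla cells exposed 16 h at 37 C to DMSO-dissolved compounds with metabolic activation by human liver microsomes and NADPH, each 0.5 mg/mL final.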

[9] = p53 small molecule agonists, cell-based qHTS assay with rat liver microsomes: qHTS cell viability counter screen (AID 1963580); note: nearly all actives have a fitted effect of over 45% in size
How it was run: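 p53RE-bla HCT-116 cells (4,000/well) rested 5 h at 37 C, then given Tox21 compounds in DMSO with rat liver microsomes (0.5 mg/mL final) plus NADPH (0.5 mg/mL final) for 16 h at 37 C. Viability read by CellTiter-Glo luminescence after 30 min at room temperature.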

[10] = p53 small molecule agonists, cell-based qHTS assay: qHTS cell viability counter screen (AID 1963581); note: nearly all actives have a fitted effect of over 45% in size
How it was run: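 Cells: HCT-116 with p53 response element-driven beta-lactamase. Treatment: 16 h, 37 C, compounds in DMSO. Read: CellTiter-Glo luminescence after 30 min RT.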

[11] = p53 small molecule agonists, cell-based qHTS assay (AID 1963582; active = well fitted activation curve with a large enough effect in the signal ratio in the repeat runs, not every such curve was filed as active; the % refers to the signal ratio)
How it was run: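 Quantitative HTS in p53RE-bla cells: after a 5 h settling period, compounds delivered in DMSO were left on cells for 16 h at 37 C, and reporter induction was measured as fluorescence following 2 h substrate loading.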

[12] = molecular target: 5-hydroxytryptamine receptor 2A (Homo sapiens) (UniProt P28223); assay: 5-hydroxytryptamine receptor 2A (HTR2A) small molecule antagonists, cell-based qHTS assay (AID 1963586); note: nearly all actives have a fitted effect of over 45% in size
Chain of 5-hydroxytryptamine receptor 2A (Homo sapiens) (P28223 whole entry, looked up): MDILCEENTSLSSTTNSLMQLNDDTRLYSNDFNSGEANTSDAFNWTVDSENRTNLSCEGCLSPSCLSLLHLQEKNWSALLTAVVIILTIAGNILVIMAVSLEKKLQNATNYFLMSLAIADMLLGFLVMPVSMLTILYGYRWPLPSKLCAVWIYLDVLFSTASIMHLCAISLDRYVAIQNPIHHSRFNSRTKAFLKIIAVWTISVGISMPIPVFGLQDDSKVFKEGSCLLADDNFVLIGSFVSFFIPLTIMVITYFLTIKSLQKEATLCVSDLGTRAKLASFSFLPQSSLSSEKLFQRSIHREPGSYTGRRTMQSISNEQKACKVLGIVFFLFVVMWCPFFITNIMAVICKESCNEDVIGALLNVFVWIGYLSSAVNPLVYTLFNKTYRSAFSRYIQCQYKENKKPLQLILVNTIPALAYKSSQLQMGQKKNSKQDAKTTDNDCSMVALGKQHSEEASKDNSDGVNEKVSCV
How it was run: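 Antagonist-mode intracellular calcium assay: DOI (4 nM) added after 5 min compound pre-incubation at room temperature to dye-loaded HTR2A-CHO cells. Fluorescence followed for 3 min, sampled every second.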

[13] = molecular target: 5-hydroxytryptamine receptor 2A (Homo sapiens) (UniProt P28223); assay: 5-hydroxytryptamine receptor 2A (HTR2A) small molecule agonists, cell-based qHTS assay (AID 1963587); note: nearly all actives have a fitted effect of over 30% in size
How it was run: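 HTR2A-CHO cells, plated 18 h at 37 C/5% CO2, dye-loaded 1 h at 37 C; compounds in DMSO added by pin tool (agonist mode). Intracellular calcium flux read as kinetic fluorescence on FDSS over 2 min at 1 s intervals.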

[14] = molecular target: Muscarinic acetylcholine receptor M1 (Homo sapiens) (UniProt P11229); assay: Cholinergic receptor muscarinic 1 (CHRM1) small molecule antagonists, cell-based qHTS assay (AID 1963588); note: nearly all actives have a fitted effect of over 40% in size
Chain of Muscarinic acetylcholine receptor M1 (Homo sapiens) (P11229 whole entry, looked up): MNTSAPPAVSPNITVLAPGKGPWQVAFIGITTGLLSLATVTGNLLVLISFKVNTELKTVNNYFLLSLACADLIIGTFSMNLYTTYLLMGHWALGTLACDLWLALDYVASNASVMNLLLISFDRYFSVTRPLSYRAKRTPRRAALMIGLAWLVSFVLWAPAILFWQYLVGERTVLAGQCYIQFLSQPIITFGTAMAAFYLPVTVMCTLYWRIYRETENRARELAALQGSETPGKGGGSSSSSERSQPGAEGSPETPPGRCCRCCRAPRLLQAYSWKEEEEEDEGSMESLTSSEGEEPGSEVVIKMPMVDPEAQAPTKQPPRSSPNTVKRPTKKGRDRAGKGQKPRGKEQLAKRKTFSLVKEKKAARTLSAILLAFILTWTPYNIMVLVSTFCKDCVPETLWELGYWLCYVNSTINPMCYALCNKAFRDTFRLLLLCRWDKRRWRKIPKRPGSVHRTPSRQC
How it was run: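 CHRM1-CHO calcium-flux assay, antagonist mode. Cells were seeded 18 h, dye-loaded 1 h at 37 C and given compound for 5 min at RT, then acetylcholine was added at 50nM. FDSS fluorescence was read 3 min; 15 concentrations, three runs.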

[15] = molecular target: Muscarinic acetylcholine receptor M1 (Homo sapiens) (UniProt P11229); assay: Cholinergic receptor muscarinic 1 (CHRM1) small molecule agonists, cell-based qHTS assay (AID 1963589); note: nearly all actives have a fitted effect of over 35% in size
How it was run: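 Agonist-mode qHTS in CHO cells stably carrying human muscarinic M1. Intracellular calcium is tracked by fluorescence every second after compound transfer; each compound runs at 15 concentrations in three independent runs.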

[16] = cAMP Responsive Elements (CRE) small molecule antagonists, cell-based qHTS assay (AID 1963591; active = well fitted inhibition curve with a large enough effect in the signal ratio in the repeat runs, not every such curve was filed as active; the % refers to the signal ratio)
How it was run: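 Antagonist mode: test compounds are co-incubated with the adenylyl cyclase activator NKH477 (0.25 uM final) on CRE-bla HEK293T cells for 3 h at 37 °C, followed by LiveBLAzer substrate loading.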

[17] = molecular target: D(2) dopamine receptor (Homo sapiens) (UniProt P14416); assay: Dopamine D2 receptor (DRD2) small molecule agonists, cell-based qHTS assay (AID 1963594); note: nearly all actives have a fitted effect of over 35% in size
Chain of D(2) dopamine receptor (Homo sapiens) (P14416 whole entry, looked up): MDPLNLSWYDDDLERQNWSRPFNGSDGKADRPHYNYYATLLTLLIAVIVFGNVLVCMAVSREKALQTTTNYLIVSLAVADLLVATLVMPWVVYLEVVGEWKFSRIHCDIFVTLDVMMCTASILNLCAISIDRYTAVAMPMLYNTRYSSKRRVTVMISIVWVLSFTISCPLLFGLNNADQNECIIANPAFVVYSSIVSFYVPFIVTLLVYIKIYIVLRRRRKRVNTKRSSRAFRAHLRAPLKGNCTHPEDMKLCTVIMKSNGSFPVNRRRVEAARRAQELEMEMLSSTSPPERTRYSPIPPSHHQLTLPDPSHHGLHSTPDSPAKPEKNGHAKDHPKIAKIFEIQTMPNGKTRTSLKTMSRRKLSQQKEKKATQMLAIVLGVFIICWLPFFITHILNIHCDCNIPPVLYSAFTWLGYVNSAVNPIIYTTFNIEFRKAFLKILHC
How it was run: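 HEK293 cells stably expressing DRD2 were cultured 24 h at 37 C, then given Ro20-1724 (0.1 mM final) and compounds for 10 min at room temperature. NKH477 (200nM) was then added for 30 min. cAMP was read by HTRF.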

[18] = molecular target: D(2) dopamine receptor (Homo sapiens) (UniProt P14416); assay: Dopamine D2 receptor (DRD2) small molecule antagonists, cell-based qHTS assay (AID 1963595; active = well fitted inhibition curve with a large enough effect in the signal ratio in the repeat runs, with a control signal flat; the % refers to the signal ratio)
How it was run: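 In this cell-based antagonist screen, compounds act for 10 min at room temperature before a 30 min challenge with 12 nM quinpirole and 200 nM NKH477. cAMP is quantified by HTRF competition in DRD2-HEK293 cells containing 0.1 mM Ro20-1724.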

[19] = cAMP Responsive Elements (CRE) small molecule agonists, cell-based qHTS assay (AID 1963590)
How it was run: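 Agonist mode qHTS in CRE-bla HEK 293T cells: compounds dosed from DMSO for 3 h at 37 C/5% CO2, followed by LiveBLAzer B/G FRET substrate for 2 h at room temperature.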

[20] = molecular target: Beta-2 adrenergic receptor (Homo sapiens) (UniProt P07550); assay: Adrenergic beta2 receptor (ADRB2) small molecule antagonists, cell-based qHTS assay (AID 1963592); note: series mostly up to about 92 µM; nearly all actives have a fitted effect of over 50% in size
Chain of Beta-2 adrenergic receptor (Homo sapiens) (P07550 whole entry, looked up): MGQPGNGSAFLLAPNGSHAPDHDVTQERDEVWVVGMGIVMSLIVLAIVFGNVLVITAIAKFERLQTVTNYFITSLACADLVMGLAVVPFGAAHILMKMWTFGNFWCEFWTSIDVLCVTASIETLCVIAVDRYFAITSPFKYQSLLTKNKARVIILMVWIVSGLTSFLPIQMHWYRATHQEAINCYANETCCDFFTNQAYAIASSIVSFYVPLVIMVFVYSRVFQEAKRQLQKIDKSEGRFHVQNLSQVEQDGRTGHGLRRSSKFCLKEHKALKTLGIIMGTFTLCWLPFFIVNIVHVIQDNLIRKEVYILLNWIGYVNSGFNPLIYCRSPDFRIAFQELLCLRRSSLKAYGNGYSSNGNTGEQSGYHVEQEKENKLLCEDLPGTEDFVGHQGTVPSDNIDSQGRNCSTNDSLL
How it was run: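 Cells (CHO, stable ADRB2 overexpression) incubated 18-20hr at 37C; compounds added from DMSO; agonist mix (1nM isoproterenol, 100uM IBMX, 25uM Ro-20-1724) added; 0.5hr RT; d2-cAMP and anti-cAMP-cryptate added; 1hr RT; 665/615 nm read.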
% is set by controls: 0 for no effect and ±100 for the full control effect.

Nc1c(Cl)c(F)nc(OCC(=O)O)c1Cl
inactive: Potency [1] | Potency [2] | Potency [3] | Potency [4] | Potency [5] | Potency [6] | Potency [7] | Potency [8] | Potency [9] | Potency [10] | Potency [11] | Potency [12] | Potency [13] | Potency [14] | Potency [15] | Potency [16] | Potency [17] | Potency [18]

[As]#[In]
inactive: Potency [1] | Potency [2] | Potency [3] | Potency [4] | Potency [5] | Potency [6] | Potency [7] | Potency [8] | Potency [9] | Potency [10] | Potency [11] | Potency [13] | Potency [14] | Potency [15] | Potency [19] | Potency [16] | Potency [20] | Potency [17] | Potency [18]

II
inactive: Potency [1] | Potency [2] | Potency [3] | Potency [4] | Potency [5] | Potency [6] | Potency [7] | Potency [8] | Potency [9] | Potency [10] | Potency [11] | Potency [12] | Potency [14] | Potency [19] | Potency [16] | Potency [20] | Potency [17]

O=NN(CCO)CCO
inactive: Potency [1] | Potency [2] | Potency [3] | Potency [4] | Potency [5] | Potency [6] | Potency [7] | Potency [8] | Potency [9] | Potency [10] | Potency [11] | Potency [13] | Potency [14] | Potency [15] | Potency [19] | Potency [16] | Potency [20] | Potency [17] | Potency [18]

CNNC
inactive: Potency [1] | Potency [2] | Potency [3] | Potency [4] | Potency [5] | Potency [6] | Potency [7] | Potency [8] | Potency [9] | Potency [10] | Potency [11] | Potency [12] | Potency [13] | Potency [14] | Potency [15] | Potency [20] | Potency [17] | Potency [18]

CCc1cc(OC)c(C[C@H](C)N)cc1OC
inactive: Potency [1] | Potency [2] | Potency [3] | Potency [4] | Potency [5] | Potency [6] | Potency [7] | Potency [8] | Potency [9] | Potency [10] | Potency [11] | Potency [12] | Potency [14] | Potency [19] | Potency [16] | Potency [18]

CCCCCCC(=O)CCCCCC/C=C/C[C@@H](O)[C@H](O)[C@@](N)(CO)C(=O)O
inactive: activity change, negative = cytotoxicity [1] -1.3% [at 19 µM] | activity, positive = activation [2] -3.71% [at 19 µM] | activity change [3] 0.629% [at 11.8 µM, active compounds read high] | activation [4] 0.0857% [at 15.8 µM] | activation [5] 0.714% [at 11.8 µM] | activation [6] 4.34% [at 13.5 µM] | activation [7] 0.608% [at 13.6 µM] | activity change, negative = cytotoxicity [8] 0.682% [at 13.5 µM] | activity change, negative = cytotoxicity [9] -0.611% [at 13.5 µM] | activity change, negative = cytotoxicity [10] 17.4% [at 13.5 µM] | activation [11] 0.605% [at 13.5 µM] | activity, negative = inhibition [12] 87.4% [at 12.7 µM] | activation [13] 2.62% [at 15.9 µM] | activity, negative = inhibition [14] 3.07% [at 12.6 µM] | activation [15] -0.559% [at 15.8 µM] | activation [19] 3.57% [at 19 µM] | activity change, negative = inhibition [16] -12.2% [at 18.9 µM] | activity change, negative = inhibition [20] 9.53% [at 19 µM] | activity change, negative = inhibition [18] 0.928% [at 18.9 µM]
